Test [1] is described as follows: E. coli DRC41 culture turbidity changes, primary screen, E. coli filamentation inducer project, strain DRC41, OD650, 48 h (AID 1152).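 Further: E. coli MC1000 strain DRC41 lacking acrAB efflux pump and sulA.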 The settings on record: E. coli DRC41 (acrAB sulA), higher = more signal, called active from +8 up or from −8 down.
A short description of test [2]: small-molecule binders of probe aLefty1, primary screen, biochemical, small-molecule microarray, 635/667 nm fluorescence (AID 1153).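 Further: score merges spot fluorescence with signal-to-noise ratio from the scanned slide images.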 The settings on record: higher = more signal.
The nature of test [3]: PSAC antagonists in infected red cells, primary screen, cell-based, P. falciparum Indochina, OD700, 1 h (AID 1154). The settings on record: P. falciparum Indochina infected RBC osmotic lysis, higher = more signal, called active from +8 up or from −8 down.
Test [4] in a line: PSAC antagonists in infected red cells, primary screen, cell-based, P. falciparum Indochina, OD700, 2 h (AID 1155).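 Further: lysis reports solute entry through the parasite surface anion channel PSAC; channel blockers reduce lysis of infected cells.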 Conditions: P. falciparum Indochina infected erythrocytes, osmotic lysis OD700; higher = more signal, called active from +8 up or from −8 down.
Test [5] in a line: osmotic lysis modulators in infected erythrocytes, primary screen, PSAC antagonist project, cell-based, P. falciparum Indochina, OD700, 3 h (AID 1156). Conditions: higher = more signal, called active from +8 up or from −8 down.
A short description of test [6]: PSAC antagonists in infected red cells, primary screen, cell-based, P. falciparum Indochina, OD700, 18 h (AID 1157). Conditions: P. falciparum Indochina infected erythrocytes, osmotic lysis OD700, 18 h; higher = more signal, called active from +8 up or from −8 down.
Test [7] is described as follows: modulators of S6 phosphorylation in cells, primary screen, cell-based, A549, cytoblot, luminescence, serum-stimulated (AID 1158).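 Further: serum-stimulated A549 lung adenocarcinoma cells; signal is phosphorylated S6 detected by cytoblot immunostaining with HRP secondary.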 Conditions: A549 phospho-S6 cytoblot, 5 h, higher = more signal.
Test [8] has as its target NADPH oxidase 2 (Homo sapiens) (UniProt P04839). Kind of test: NOX2-dependent H2O2 signal modulators, primary screen, NOX inhibitor project, cell-based, HEK293-NOX2, PMA-stimulated, Amplex Red fluorescence (AID 1159). Further: test concentration not given here. Conditions: 45 min, higher = more signal, called active from +8 up or from −8 down.
Test [9] has as its target NADPH oxidase 4 (Homo sapiens) (UniProt Q9NPH5). Briefly: NOX4-dependent H2O2 signal modulators, primary screen, NOX inhibitor project, cell-based, HEK293-NOX4, tetracycline-induced, Amplex Red fluorescence (AID 1160). Conditions: 45 min, higher = more signal, called active from +8 up or from −8 down.
The target in test [10] is NADPH oxidase 5 (Homo sapiens) (UniProt Q96PH1). Briefly: NOX5-dependent H2O2 signal modulators, primary screen, NOX inhibitor project, cell-based, HEK293-NOX5, Amplex Red fluorescence (AID 1161). Conditions: HEK293-NOX5, ionomycin, 45 min, higher = more signal.

Active and inactive are the calls of the source.

NADPH oxidase 5 (Homo sapiens), sequence (Q96PH1 whole entry, looked up): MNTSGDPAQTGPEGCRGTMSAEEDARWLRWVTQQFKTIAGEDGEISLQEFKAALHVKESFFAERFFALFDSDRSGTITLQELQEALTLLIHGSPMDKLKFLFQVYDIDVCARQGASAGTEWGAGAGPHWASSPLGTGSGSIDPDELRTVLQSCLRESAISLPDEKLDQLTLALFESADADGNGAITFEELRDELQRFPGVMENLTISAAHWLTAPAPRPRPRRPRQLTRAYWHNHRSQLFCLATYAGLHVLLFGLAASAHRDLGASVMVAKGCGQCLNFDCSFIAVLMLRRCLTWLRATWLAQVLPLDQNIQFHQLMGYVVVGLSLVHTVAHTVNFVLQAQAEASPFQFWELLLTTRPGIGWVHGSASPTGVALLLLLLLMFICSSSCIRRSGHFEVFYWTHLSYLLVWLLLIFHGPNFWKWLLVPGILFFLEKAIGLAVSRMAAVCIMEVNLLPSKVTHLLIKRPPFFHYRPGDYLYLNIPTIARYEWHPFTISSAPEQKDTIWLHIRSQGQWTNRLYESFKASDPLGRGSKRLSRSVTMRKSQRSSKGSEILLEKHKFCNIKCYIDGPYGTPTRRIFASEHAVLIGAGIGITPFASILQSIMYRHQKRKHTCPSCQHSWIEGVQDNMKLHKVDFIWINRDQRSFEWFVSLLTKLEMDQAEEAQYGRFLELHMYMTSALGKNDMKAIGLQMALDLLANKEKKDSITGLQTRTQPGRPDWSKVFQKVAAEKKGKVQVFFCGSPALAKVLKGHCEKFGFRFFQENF
NADPH oxidase 2 (Homo sapiens), sequence (P04839 whole entry, looked up): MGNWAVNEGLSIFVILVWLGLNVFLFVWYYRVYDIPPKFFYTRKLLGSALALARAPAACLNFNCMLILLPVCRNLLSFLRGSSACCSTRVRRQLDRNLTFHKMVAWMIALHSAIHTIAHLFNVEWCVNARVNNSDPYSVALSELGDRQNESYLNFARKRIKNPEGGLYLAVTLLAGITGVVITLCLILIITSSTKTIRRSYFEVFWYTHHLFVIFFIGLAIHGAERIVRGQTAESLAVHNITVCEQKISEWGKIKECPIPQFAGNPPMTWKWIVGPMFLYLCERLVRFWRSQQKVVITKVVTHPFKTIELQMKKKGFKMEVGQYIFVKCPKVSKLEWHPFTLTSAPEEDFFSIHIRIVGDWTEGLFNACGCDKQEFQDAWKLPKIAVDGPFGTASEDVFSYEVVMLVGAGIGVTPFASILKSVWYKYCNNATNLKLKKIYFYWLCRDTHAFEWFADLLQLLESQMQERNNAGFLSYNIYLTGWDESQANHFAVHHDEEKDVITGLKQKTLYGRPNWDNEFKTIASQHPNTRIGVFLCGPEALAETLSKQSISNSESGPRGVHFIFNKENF
NADPH oxidase 4 (Homo sapiens), sequence (Q9NPH5 whole entry, looked up): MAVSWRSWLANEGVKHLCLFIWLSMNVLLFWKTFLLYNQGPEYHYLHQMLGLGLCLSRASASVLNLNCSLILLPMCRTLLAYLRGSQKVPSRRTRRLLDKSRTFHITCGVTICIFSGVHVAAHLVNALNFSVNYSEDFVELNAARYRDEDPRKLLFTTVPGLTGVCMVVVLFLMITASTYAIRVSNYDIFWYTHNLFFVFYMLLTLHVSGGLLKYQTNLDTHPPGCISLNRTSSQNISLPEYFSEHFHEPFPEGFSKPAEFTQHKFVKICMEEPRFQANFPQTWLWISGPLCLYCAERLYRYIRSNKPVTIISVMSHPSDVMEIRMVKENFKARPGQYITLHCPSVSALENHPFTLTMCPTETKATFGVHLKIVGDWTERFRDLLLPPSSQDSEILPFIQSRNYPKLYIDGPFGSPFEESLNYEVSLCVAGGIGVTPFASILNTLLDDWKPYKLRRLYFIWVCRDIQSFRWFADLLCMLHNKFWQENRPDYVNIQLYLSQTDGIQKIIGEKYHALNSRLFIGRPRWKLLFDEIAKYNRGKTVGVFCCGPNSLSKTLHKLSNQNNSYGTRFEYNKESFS

For `COC(=O)C(CC#Cc1ccc2c(c1)[C@]1(C(=O)N2)[C@H](c2ccc(O)cc2)N2[C@H](c3ccccc3)[C@H](c3ccccc3)OC(=O)[C@H]2[C@@H]1C(=O)O)C(=O)OC`, the z-score is -1.42 (inactive) in test [1]; 0.489 (inactive) in [3]; -0.18 (inactive) in test [4]; -0.258 (inactive) in test [5]; -0.367 (inactive) in test [6]; -0.351 in test [7]. Besides, the z-score in test [8] was 1.42 (inactive); in [9], 0.0467 (inactive); in test [10], 1.29. The molecule further came in with a composite z-score in test [2] of 0.0315.

On to `CC(C)=CCCC(C)=CC(O)C1C=CC2C(=O)N(c3ccccc3)C(=O)C2N1Nc1ccc([N+](=O)[O-])cc1` (stereo not given), for which the z-score in test [1] is -1.41 (inactive); in [3], 8.34 (active); in test [4], 2.3 (inactive); in test [5], 1.04 (inactive); in test [6], 1.44 (inactive); in test [7], -0.563. The z-score in test [8] is -0.381 (inactive); in test [9] it was -3.41 (inactive); in test [10] it was -0.516. In test [2], the composite z-score was -0.131.

Consider `CN(C)C(=O)[C@]1(Cc2ccccc2N=[N+]=[N-])N=C(c2ccc(OCCCO)cc2)O[C@@H]1c1ccccc1CN=[N+]=[N-]`, for which the z-score in test [1] is 0.367 (inactive); in [3], 29.4 (active); in [4] it was 20 (active); in test [5], 3.02 (inactive); in [6] it was 2.16 (inactive); in test [7] it was 0.915. For the same molecule, the z-score was -2.57 (inactive) in [8], -0.305 (inactive) in test [9] and -1.93 in test [10]. Besides, in test [2], the composite z-score was 0.81.

In the case of `CC(=O)NCCCC[C@@H]1NC(=O)[C@H]2C[C@@H](C(=O)NCCCCCN)[C@@H](c3cccc(OCCO)c3)N2C1=O`, the z-score in [1] is 2.39 (inactive); in test [3], 1.15 (inactive); in test [4], -1.08 (inactive); in [5] it was 1.9 (inactive); in [6], -1.98 (inactive); in test [7] it was 1.36. Further, the z-score was 0.0821 (inactive) in test [8], 0.793 (inactive) in test [9] and 0.875 in test [10]. For the same molecule, the composite z-score in test [2] amounted to 0.262.

Consider `COC(=O)[C@@]1(Cc2ccc(OC)cc2)[C@H]2c3cc(C(=O)N(C)C)n(CCF)c3C[C@H]2CN1C(=O)c1ccccc1`, for which the z-score in [1] is -0.55 (inactive); in [3], 1.81 (inactive); in test [4] it was 0.847 (inactive); in test [5] it was 0.865 (inactive); in test [6], 1.06 (inactive); in [7], -0.132. Also, the z-score in test [8] is 0.605 (inactive); in test [9], 2.58 (inactive); in test [10], 0.602. This molecule also had a composite z-score in [2] of 0.624.

On to `[N-]=[N+]=Nc1ccccc1[C@H]1OC(c2ccc(OCCCO)cc2)=N[C@@]1(Cc1ccccc1)C(=O)NCc1ccccc1`, for which the z-score in test [1] is 1.74 (inactive); in test [3] it was 33.5 (active); in test [4], 26.9 (active); in test [5], 1.22 (inactive); in [6], 2.33 (inactive); in test [7], 2.03. Also, the figures for the z-score in test [8], in test [9] and in test [10] were -2.35 (inactive), -0.275 (inactive) and -1.3, respectively. The composite z-score in test [2] is 0.512.

Take `O=C1O[C@H](c2ccccc2)[C@H](c2ccccc2)N2[C@H]1[C@@H](C(=O)N1CCCCCCC1)[C@]1(C(=O)Nc3ccccc31)[C@H]2c1ccc(O)cc1`: the z-score in [1] was -0.0491 (inactive); in test [3] it was 0.517 (inactive); in test [4], 0.435 (inactive); in [5], -0.882 (inactive); in test [6], 0.19 (inactive); in [7] it was -0.541. In addition, the z-score is -4.42 (inactive) in [8], -1.03 (inactive) in [9] and -3.4 in test [10]. For the same molecule, in [2], the composite z-score worked out at 2.97.

With `COC(=O)[C@@]1(Cc2ccc(F)cc2)[C@H]2c3cc(C(=O)N(C)C)n(CCSCCO)c3C[C@H]2CN1C(=O)c1ccccc1`, the z-score in test [1] is -0.683 (inactive); in test [3], 0.621 (inactive); in [4] it was -0.383 (inactive); in test [5], -0.662 (inactive); in test [6], 0.397 (inactive); in [7] it was -0.426. Also, the z-score was 0.746 (inactive) in test [8], -0.303 (inactive) in [9] and -0.572 in [10]. Also, the composite z-score in test [2] is -0.0901.

Consider `COc1ccc([Si](C)(C)[C@@H]2[C@@H](CCO)O[C@]3(C(=O)N(Cc4ccccc4)c4ccc(N5C(=O)COc6ccccc65)cc43)[C@H]2C)cc1`, for which the z-score in [1] was 2.1 (inactive); in test [3], 3.28 (inactive); in test [4] it was 2.11 (inactive); in test [5], 0.364 (inactive); in test [6] it was 1.78 (inactive); in test [7] it was 0.631. In addition, the figures for the z-score in test [8], in [9] and in [10] were 0.883 (inactive), 1.33 (inactive) and 1.42, respectively. In test [2], the composite z-score was -0.435.

As to `O=C1NC(=O)C2C1C=CC(C(O)c1ccc3c(c1)OCO3)N2Nc1ccc(Cl)cc1Cl` (stereo not given), the z-score in test [1] is -3.85 (inactive); in test [3], 7.58 (inactive); in test [4], 1.84 (inactive); in test [5], -0.254 (inactive); in test [6] it was 1.56 (inactive); in test [7] it was -0.593. The values for the z-score in test [8], in test [9] and in test [10] were -0.0436 (inactive), -5.24 (inactive) and -3.26, respectively. Besides, the composite z-score in [2] stood at 0.0861.

Consider `COc1cc(C(O)C2C=CC3C(=O)NC(=O)C3N2Nc2ccc(Cl)cc2Cl)cc(OC)c1OC` (stereo not given), for which the z-score was -1.52 (inactive) in test [1]; 1.94 (inactive) in test [3]; 1.49 (inactive) in [4]; 0.0681 (inactive) in test [5]; 1.24 (inactive) in test [6]; -0.778 in [7]. Further, the z-score in test [8] is -0.885 (inactive); in test [9] it was -5.56 (inactive); in test [10], -3.11. In addition, the composite z-score in [2] came to 0.505.
